GAA850 FXN act – increases GAA850 frataxin promoter reporter activity; AID 540364; activation, % at 6 µM; hit rate 0.56% among 360,000; HEK293 lucGAA850 FXN promoter luciferase reporter, 24 h; percent of 10 µM SAHA response;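 active = activation above the average of all compounds screened plus 3 SD, cutoff fixed separately per campaign, cut at about 7.5% in these data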;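 also: 0% = DMSO wells and 100% = 10 µM SAHA wells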
CFTR F508del cor – correctors of CFTR F508del function in bronchial epithelial cells | hit rate 0.36% among 350,000 | CFBE cells, YFP halide quenching; stimulated with forskolin plus potentiator P3; % fluorescence drop versus neutral controls | activity (quench increase), % at 7.58 µM;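 active = mean added fluorescence quench of at least 8% versus neutral control, with both replicates also reaching 8%; inconclusive = only one of the mean or replicate conditions met; inactive = mean below 8% and not both replicates reaching 8%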;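 also: cells transiently co-express mutant CFTR-F508del with the halide-sensitive YFP; corrector assay measuring rescue of mutant channel to the surface after 24 h compound exposure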
PAX8 reporter – lowers PAX8-driven luciferase in RMG-I cells | RMG-I TPO-luciferase reporter, SteadyGlo, 24 h | inhibition, % at 12.6 µM | hit rate 1.2% among 360,000;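 active = mean replicate inhibition at least 60% with every replicate also reaching 60%; inconclusive = only one of the two criteria is met; inactive = mean below 60% and not all replicates reaching 60%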;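 also: luciferase light reporting Pax8 driven TPO promoter activity; plate controls were median of neutral control wells for no effect and mitoxantrone controls for full effect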
EWS-Fli inh – EWS/Fli transcriptional activity inhibition. A673 NR0B1-luciferase reporter, viability-normalised. inhibition, % at 12.6 µM. hit rate 0.67% among 350,000;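 active = mean inhibition of at least 50% after viability correction, with every replicate also passing that limit; inconclusive = mean reaches 50% but only one of two replicates passes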;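 also: firefly luciferase signal divided by Alamar Blue viability fluorescence both relative to DMSO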
Env fusion inh – HIV envelope-mediated fusion inhibition; HeLa-JRFL Env/CEM21 cell fusion, luciferase; inhibition, % at 12.3 µM; hit rate 1.1% among 360,000;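 active = mean replicate inhibition score of at least 50 and every replicate individually at or above 50; inconclusive = only one of the two criteria met; inactive = mean below 50 and not all replicates reaching 50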;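 also: 0% = plate neutral controls and 100% = maraviroc near 300 nM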
Starred values were filed as active, the others as inactive; ? = inconclusive; / = no result shown; [ ] = remark or other dose. An excerpt weighted towards active compounds, which were near 2.5% of everything screened.

SMILES	GAA850 FXN act	CFTR F508del cor	PAX8 reporter	EWS-Fli inh	Env fusion inh
C[C@@H]1CCCCO[C@H](CN(C)Cc2ccc(C(F)(F)F)cc2)[C@@H](C)CN([C@H](C)CO)C(=O)c2cc(NS(=O)(=O)c3ccc(Cl)cc3)ccc2O1	/	-1.0	-14.2	2.4	-13.8[16.7 µM]
Cc1ccc(S(=O)(=O)Nc2ccc3c(c2)C(=O)N([C@@H](C)CO)C[C@H](C)[C@H](CN(C)S(=O)(=O)c2ccc(C)cc2)OCCCC[C@@H](C)O3)cc1	/	9.1*	1.9	10.7	-37.5[16.7 µM]
COc1ccc(C(C)(O)c2nc(-c3ccccc3C)cs2)cc1 (stereo not drawn)	-5.1	-2.6	29.5	59.7*	-18.9
Cc1nn(C)c(C)c1NC(=O)CSc1nc(C2CC2)nc2c1cnn2-c1ccccc1	0.2	/	5.2	/	56.6*
CN(C)S(=O)(=O)c1ccc2c(c1)C(=O)c1cc(S(=O)(=O)N(C)C)ccc1CC2	0.4	-1.0	-1.7	14.1	3.1
O=C(Cc1c(Cl)cccc1Cl)Nc1ccncc1Cl	-1.5	0.3	-4.1	16.2	61.2*
C[C@@H]1CCCCO[C@H](CN(C)C(=O)Nc2cccc3ccccc23)[C@H](C)CN([C@@H](C)CO)C(=O)c2cc(N(C)C)ccc2O1	/	-5.1	71.4*	13.1	18.0[16.7 µM]
CC(=O)Nc1cccc(-c2ccnc3c2CC(C(=O)NCc2cccs2)O3)c1 (stereo not drawn)	-1.5	3.5	14.2	72.3*	-93.1
CCOC(=O)c1ccc(-n2[nH]c(-c3ccccc3)cc2=O)cc1	1.3	/	/	/	57.7*
C[C@@H]1CN([C@@H](C)CO)C(=O)c2cc(NS(=O)(=O)c3ccc(F)cc3)ccc2O[C@@H](C)CCCCO[C@@H]1CN(C)Cc1ccc(C(F)(F)F)cc1	/	0.3	88.0*	0.4	-54.5[16.7 µM]
COc1ccc(Nc2nc(-c3sc(C)nc3C)cs2)c(OC)c1	-1.4	15.7*	-25.2	34.8	11.6
CCC(C)(C)n1nnnc1C(c1cc2cc(C)ccc2[nH]c1=O)N1CCCC1 (stereo not drawn)	10.0*	/	/	/	-24.3
CC(=O)Nc1nc(-c2ccc3c(c2)CCN3S(C)(=O)=O)cs1	5.3	0.9	-77.2	-76.9	-10.0
Cc1cccc(S(=O)(=O)N[C@@H]2CC[C@H](CCNC(=O)c3cnccn3)O[C@@H]2CO)c1	/	2.3	17.5	-14.2	-1.4[16.7 µM]
O=C1NC(Cc2ccc(O)cc2)c2nc3ccc(F)cc3c(=O)n2-c2cc3ccccc3cc21 (stereo not drawn)	-12.1	0.1	57.7	64.4*	/
COc1cc2c(-c3ccccc3)c(C)oc2cc1/C=N/NC(N)=S	-3.5	8.1*	23.7	28.0	-9.5
COc1ccccc1-c1ccc2c(c1)O[C@@H](CN(C)CC1CC1)[C@H](C)CN([C@@H](C)CO)S2(=O)=O	/	-4.0	/	10.0	6.0[16.7 µM]
C[C@@H]1CN([C@@H](C)CO)C(=O)c2cc(NC(=O)c3ccccc3)ccc2O[C@@H](C)CCCCO[C@@H]1CN(C)C(=O)Nc1ccccc1	/	-1.7	9.6	-6.5	22.5[16.7 µM]
C[C@H]1CN([C@@H](C)CO)C(=O)Cc2cc(NC(=O)Nc3ccc4c(c3)OCO4)ccc2O[C@H]1CN(C)Cc1ccc(Cl)c(Cl)c1	/	3.9	6.1	-8.1	41.2[16.7 µM]
C/C=C/c1cnc2c(c1)C(=O)N([C@H](C)CO)C[C@@H](C)[C@H](CN(C)C(=O)C1CCC1)O2	/	0.0	/	-1.1	-13.0[16.7 µM]
COc1ccc(S(=O)(=O)Nc2ccc3c(c2)C(=O)N([C@H](C)CO)C[C@H](C)[C@H](CN(C)C(=O)Nc2ccccc2)OCCCC[C@H](C)O3)cc1	/	-1.6	-1.5	8.1	59.8*[16.7 µM]
CNC[C@H]1Oc2ccc(NC(=O)NC(C)C)cc2CC(=O)N([C@@H](C)CO)C[C@H]1C	/	-0.3	5.3	5.5	/
C[C@@H]1CN([C@@H](C)CO)C(=O)c2cc(NS(=O)(=O)c3ccc(Cl)cc3)ccc2O[C@@H](C)CCCCO[C@@H]1CN(C)Cc1ccc(C(F)(F)F)cc1	/	-1.4	-16.1	8.5	30.6[16.7 µM]
C[C@@H]1CN([C@@H](C)CO)C(=O)c2cccc(NS(C)(=O)=O)c2O[C@H]1CN(C)C(=O)Nc1ccc2c(c1)OCO2	/	0.1	/	-5.3	-6.8[16.7 µM]
C[C@@H]1CCCCO[C@H](CN(C)C)[C@H](C)CN([C@H](C)CO)C(=O)c2cc(N(C)C)ccc2O1	/	-1.5	-8.8	0.9	7.7[16.7 µM]
SMILES	GAA850 FXN act	CFTR F508del cor	PAX8 reporter	EWS-Fli inh	Env fusion inh
COc1cc(C(=O)Nc2ccc3c(c2)CCN3C(C)=O)cc(OC)c1OC	-2.9	11.5*	6.3	66.9*	-74.2
Cc1cc(/C=C(\C#N)C(=O)Nc2ccc(F)cc2)c(C)n1-c1ccc(N2CCOCC2)c([N+](=O)[O-])c1	0.1	/	/	/	85.5*
CCCn1nc(C(=O)Nc2ccc3nc(N4CCOCC4)sc3c2)ccc1=O	0.2	-1.7	38.6	38.2	85.3*
COc1ccc(COc2cc(-c3cccc(OC)c3)nc3ccc(NC(=O)C(C)C)cc23)cc1	-2.8	2.8	-65.8	55.0*	1.2
C=CC[C@H](CC(=O)NCCO)C(=O)N[C@@H](COC(=O)[C@@H](CC=C)Cc1ccc(F)cc1)Cc1ccccc1	1.6	-2.6	-0.2	-6.5	79.5*
COCC(=O)Nc1ccc2c(c1)C(=O)N(C)C[C@H](OC)[C@H](C)CN(Cc1ccccn1)[C@@H](C)CO2	/	-0.5	/	-3.0	-6.1[16.7 µM]
O=C(Cc1ccc(Cl)cc1)c1c[nH]c(C(=O)NCc2cccnc2)c1	-13.6	-1.7	-2.3	65.8*	7.8
COc1ccc(N(C(=O)c2ccco2)C(C(=O)NC2CCCC2)c2ccc(OC)c(OC)c2)cc1 (stereo not drawn)	-0.9	0.9	10.1	3.0	55.2*
COc1cccc(-c2cnc3c(c2)C(=O)N([C@@H](C)CO)C[C@@H](C)[C@H](CN(C)Cc2ccc(C(=O)O)cc2)O3)c1	/	3.0	-24.6	-7.9	-24.2[16.7 µM]
COc1ccc(OC)c2sc(NC(=O)C3=COCCO3)nc12	3.8	-6.6	-17.2	-24.5	0.8
COc1ccc(N2CC(C(=O)N/N=C/c3ccc(C)cc3)CC2=O)cc1 (stereo not drawn)	-2.7	/	20.0	60.4*	17.7
C[C@@H]1CN([C@@H](C)CO)C(=O)c2cc(NC(=O)Nc3cccc4ccccc34)ccc2O[C@@H]1CN(C)Cc1ccc2c(c1)OCO2	/	3.1	76.2*	2.1	15.8[16.7 µM]
COc1ccc(CN(C)C[C@H]2OCCCC[C@@H](C)Oc3ccc(NS(=O)(=O)c4ccc(OC)cc4)cc3C(=O)N([C@@H](C)CO)C[C@@H]2C)cc1	/	0.2	24.1	69.4*	-146.9[16.7 µM]
COc1ccccc1Oc1ccc(S(=O)(=O)NCc2ccccn2)cc1	-0.9	/	/	/	75.6*
CC(C)NC(=O)N(C)C[C@@H]1OCCCC[C@H](C)Oc2ccc(NS(=O)(=O)c3ccccc3)cc2C(=O)N([C@@H](C)CO)C[C@@H]1C	/	1.2	18.0	5.1	-40.3[16.7 µM]
C/C(N)=C(/C#N)C(=O)CSc1nc2ccccc2c(=O)n1Cc1ccc(F)cc1	-2.0	1.8	12.3	20.3	66.6*
COc1cc(NC2c3ncccc3C(=O)N2Cc2ccco2)cc(OC)c1 (stereo not drawn)	0.6	/	/	/	60.0*
Cc1cccc(-n2c(SCC(=O)NCc3ccco3)nc3ccccc3c2=O)c1	1.1	/	/	/	61.5*
CC1CCN(c2ccc(-c3cccc(NC(=O)C(F)(F)F)c3)nn2)CC1	-9.9	-0.8	94.1*	/	79.6*
Cc1oc(-c2ccccc2F)nc1CN1CCC(C(=O)NCCC2=CCCCC2)CC1	1.2	/	/	/	90.3*
Cc1noc(C)c1NC(=O)Nc1ccc2c(c1)C(=O)N([C@@H](C)CO)C[C@@H](C)[C@@H](CN(C)C(=O)NC(C)C)OCCCC[C@@H](C)O2	/	-1.1	3.8	-10.0	-8.5[16.7 µM]
CN(C)c1ncnc2c1ncn2C1OC(CO)C(O)C1O (stereo not drawn)	-6.5	/	/	/	/
COc1cc(C(=O)NC2CCN(C)CC2)ccc1Nc1ncc2c(n1)N(C1CCCCC1)CCC(=O)N2C	-5.8	-2.2	-212.4	75.8*	-61.4
